# S-ASM inh: human S-ASM enzyme inhibition. P17405. placental ASM, HMU-PC fluorogenic substrate, 60 min. Potency, µM (titrated, usually from 57.5 µM), for the others: at the highest dose activity change, negative = inhibition, usual class: inhibitors. 0.006% of 340,000 active. AID 504937; further: potency means the concentration at half of the fitted maximal effect
# Target sequence (P17405 47-631 limits assumed): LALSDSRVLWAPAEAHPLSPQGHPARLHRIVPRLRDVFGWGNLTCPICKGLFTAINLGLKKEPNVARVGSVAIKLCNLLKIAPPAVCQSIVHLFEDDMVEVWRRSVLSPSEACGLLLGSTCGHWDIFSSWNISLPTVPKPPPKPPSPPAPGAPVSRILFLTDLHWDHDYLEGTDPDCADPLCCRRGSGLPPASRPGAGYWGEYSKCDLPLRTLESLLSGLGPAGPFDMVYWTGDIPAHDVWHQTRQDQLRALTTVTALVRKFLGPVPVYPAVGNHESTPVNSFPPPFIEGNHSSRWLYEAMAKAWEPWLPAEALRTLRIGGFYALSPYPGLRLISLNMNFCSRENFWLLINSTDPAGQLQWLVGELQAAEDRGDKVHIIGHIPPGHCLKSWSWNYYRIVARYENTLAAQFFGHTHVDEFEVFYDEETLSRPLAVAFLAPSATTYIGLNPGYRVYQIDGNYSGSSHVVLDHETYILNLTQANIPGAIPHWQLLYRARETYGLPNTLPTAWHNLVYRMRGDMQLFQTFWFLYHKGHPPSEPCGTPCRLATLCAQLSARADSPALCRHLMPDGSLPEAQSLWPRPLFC
#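 Steps: dispense placental human ASM, pin compound, wait 10 min at room temperature, add HMU-PC0 substrate at 9 uM final, incubate 60 min at 37 °C, add stop solution raising pH to 10, read fluorescence.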
# MCF10A rereplic: induces DNA re-replication in MCF 10a normal breast cells; MCF 10A DNA re-replication, Hoechst nuclear intensity, 48 h; Potency, µM (titrated, usually from 46.1 µM), for the others: at the top dose activity, positive = re-replication, most hits filed as activators; 2.9% of 350,000 active; AID 624296; further: potency means the concentration at half of the fitted maximal effect; % of control where 0% means no effect; nearly all actives have a fitted effect of over 50% in size
# Giardia killer: Giardia lamblia killing; 0.15% of 340,000 active; activity change, % at 7.66 µM, hits read low; AID 540267; Giardia lamblia trophozoite viability; in the data active means activity change below about -80%; inconclusive means between about -30% and that limit;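 further: parasites exposed to compound for two days anaerobically before the ATP read; on the % scale 0 is the no-effect control and ±100 the full control effect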
#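 Luminescence from cellular ATP indicates surviving trophozoites (100 cells/well) following 48 hrs anaerobic compound treatment at 37 deg C; signal develops 15-30 min at room temperature.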
# KB-3-1 tox: kills parental KB-3-1 adenocarcinoma cells | KB-3-1 viability, CellTiter-Glo ATP luminescence, 72 h | Potency, µM (series often up to 46.1 µM), actives largely listed as cytotoxic | 1.4% of 400,000 active | AID 1347075; further: potency means the concentration at half of the fitted maximal effect; on the % scale 0 is the no-effect control and ±100 the full control effect; nearly all actives have a fitted effect of over 60% in size
#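 Viability of parental KB-3-1 cells, measured by CellTiter-Glo luminescence, followed a 72 h incubation at 37 °C with pinned compounds in phenol-red-free DMEM containing 10% FBS.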
# KB-V1 MDR tox: kills drug-selected multidrug resistant KB-V1 cells | KB-V1 MDR cells viability, CellTiter-Glo, 72 h | 3.4% of 400,000 active | Potency, µM (highest dose often 46.1 µM), hits mostly cytotoxic; further: potency means the concentration at half of the fitted maximal effect; on the % scale 0 is the no-effect control and ±100 the full control effect; nearly all actives have a fitted effect of over 60% in size
#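 qHTS viability screen in drug-selected KB-V1 MDR cells: 72 h compound treatment at 37 degrees C, ATP luminescence end point.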
# SW480 rerep: inducers of DNA re-replication in SW480 colon cancer cells; SW480 DNA re-replication, Hoechst DNA content imaging, 48 h; Potency, µM (titrated, usually from 46.1 µM), inactives show at the top dose re-replication activation, most hits filed as activators; 1.8% of 340,000 active; further: potency means the concentration at half of the fitted maximal effect; % of control where 0% means no effect; nearly all actives have a fitted effect of over 55% in size
#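 SW480 cells exposed to compounds for 48 hr at 37 C, 5% CO2, then Hoechst-stained 40 min. Nuclear DNA content imaged by fluorescence scanning (405 nm excitation, 500-530 nm emission); re-replication scored as increased high-intensity nuclei.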
# An asterisk follows results filed as active; i = inactive; u = inconclusive; x = no result shown; ! = not confirmed by another sample. Rows were chosen to be rich in hits. Some 6.9% of all compounds tested hit in one or more screens of this group. Unless noted, the call rests on the fitted dose curve; in most records, active means well fitted curve in the direction sought with a large enough effect; inconclusive means small, poorly fitted or top-dose-only effect, or another doubt; inactive means no such curve, though single readings can be large; an effect the other way counts as inactive or inconclusive.
SMILES,S-ASM inh,MCF10A rereplic,Giardia killer,KB-3-1 tox,KB-V1 MDR tox,SW480 rerep
Cc1nc([N+](=O)[O-])c(Br)n1CC(=O)c1ccc(F)cc1,-0.1%,20.6µM*,4.1,i,i,u
O=C(CCl)Nc1ccccc1Sc1ccc(Cl)cc1,-5.0%,14.6µM*,-5.6,u,u,14.6µM*
CC(C)C[C@@H](CN1CCCC1CN1C(=S)NC[C@@H]1Cc1ccc(O)cc1)N1C[C@H](Cc2ccc(O)cc2)N(CC2CCCCC2)C1=S (some centres not stated),-28.4%,7.31µM*,-3.5,u,u,u
CCOC(=O)Cc1nnc(NC(=O)CSc2nnc3c4ccccc4n(C)c3n2)s1,-2.4%,u,-12.0,i,i,0.731µM*
CC1CCN(C(=O)COC(=O)c2cccc(S(=O)(=O)N(C)c3ccccc3)c2)CC1,2.7%,u,-10.2,i,20.6µM*,-5.5%
Cc1ccc(C)c(N2CCN(C(=O)CCS(=O)(=O)c3ccc4c(c3)oc(=O)n4C)CC2)c1,-2.0%,1.1%,5.6,u,6.51µM*!,11.8%
COc1ccccc1-c1nc(CNC(=O)Nc2ccccc2)c(C)o1,x,x,x,i,i,x
CCCCNc1nc(Oc2ccc(=O)n(C)n2)nc(N(C)C)n1,x,x,x,i,i,x
O=C1Nc2ccccc2C1Cc1ccccc1 (configuration not stated),-0.1%,-8.7%,-23.4,i,i,0.2%
Cc1cccc(OCc2nnc(SCC(=O)c3cccs3)n2C)c1C,-0.3%,2.4%,13.0,i,16.4µM*,2.8%
COc1ccc(Nc2nc(-c3c[nH]c4ccccc34)cs2)cc1,2.8%,16.4µM*,-3.4,u,i,u
Cn1c(=O)c2c(nc(Sc3ncccn3)n2Cc2ccccc2Cl)n(C)c1=O,-2.0%,u,10.9,i,23.1µM*,-12.6%
CCc1sc(-c2cc3cccc(OC)c3oc2=O)nc1-c1cc(C)ccc1C,x,x,8.1,i,u,x
CCOc1ccccc1NC(=O)CSc1nnc(N)s1,x,x,x,i,i,x
CCCCCCOc1ccc(/C=C/C(=O)Nc2sc3c(c2C(=O)OC)CCC3)cc1OC,x,x,x,i,u,x
CCOC(=O)CSc1nc2cc(OCC)ccc2cc1C#N,27.0%,10.5%,-2.1,i,i,-6.6%
Cc1ccc(-c2csc3ncnc(N4CCN(C(=O)c5ccco5)CC4)c23)cc1,-7.5%,22.4%,-5.1,i,20.6µM*,5.9%
Cc1ccc(/C=C(/C#N)C(=O)NC(C)c2ccccc2)o1 (configuration not stated),0.5%,-3.9%,0.1,i,18.4µM*,5.7%
Cc1csc(Sc2ccc([N+](=O)[O-])cc2C(=O)OCC(=O)NC2CCCC(C)C2C)n1 (configuration not stated),-1.1%,17.8µM*,-3.7,i,i,u
COc1cc2cc(CNc3ccc(C)cc3)c(=O)n(CC(=O)Nc3ccc(C(C)C)cc3)c2cc1OC,x,x,x,i,i,x
CC(C)n1c(=S)[nH]c2scc(-c3cccs3)c2c1=O,-3.7%,6.51µM*,-15.8,i,i,-2.3%
O=C(/C=C/c1c(Cl)cccc1Cl)NCCCn1ccnc1,0.1%,23.1µM*,-0.3,i,i,u
Clc1ccc(N/N=C/c2cccnc2)cc1,-2.9%,u,31.6,i,i,11.0%
CCCNC(=O)CN(C1CCCCC1)S(C)(=O)=O,0.6%,0.6%,2.0,i,i,1.3%
FC(F)(F)c1cc(Oc2ccccc2)nc(-c2ccccn2)n1,0.2%,18.2%,-13.2,u,14.6µM*,u
O=C(CSc1oc(-c2ccco2)nc1S(=O)(=O)c1ccc(Br)cc1)c1ccc(Cl)cc1,x,x,x,i,i,x
Cc1noc(/C=C/N(C)C)c1S(=O)(=O)N1CCN(c2ccccc2)CC1,4.2%,u,-4.8,i,i,3.3%
O=C(CCCSc1nc2ccccc2[nH]1)NCc1ccccc1Cl,2.5%,0.4%,6.5,i,16.4µM*,x
O=C(NCc1ccccc1Cl)c1ccc2c(c1)nnn2C1CCCC1,x,x,x,i,i,x
